# Measurements as given in PubChem BioAssay (Tox21).
# Inconclusive results are not listed. Activity calls are given as the source filed them. Calls come from the whole dose curve; as a rule, active = well fitted activation curve with a large enough effect in the repeat runs; inconclusive = weak or mixed curves; inactive = flat fitted curve, though single readings scatter.
# Test: A CellTox Green Cytotoxicity Assay to monitor cytotoxicity in HepG2 cells - 40 hour (AID 1224879); note: nearly all actives have a fitted effect of over 40% in size
# Details: CellTox Green fluorescence; series mostly up to 76.8 µM; cytotoxicity increase: at the top concentration
# Source text: National Center for Advancing Translational Sciences [NCATS]
# NIH Chemical Genomics Center [NCGC]
# U.S. Environmental Protection Agency [EPA]
# National Institutes of Environmental Health Sciences [NIEHS]
# National Toxicology Program [NTP]
# Cell-based models are critical for drug discovery. Determining the natural cytotoxic effects resulting from test compounds is an essential research activity. A CellTox Green Cytotoxicity Assay to monitor cytotoxicity in real time of continues cell culture during 40 hours of the compound treatment was used to screen Tox21 10K library compounds in HepG2 cells. CellTox Green Cytotoxicity Assay is a nonlytic, homogeneous, biofluorescent method to measure cytotoxicity in cell culture after experimental manipulation. The assay system uses a proprietary asymmetric cyanine dye that is excluded from viable cells but preferentially stains the dead cell's DNA. […] Viable cells produce no appreciable increases in fluorescence. Therefore, the fluorescence signal produced by the binding interaction with dead cell DNA is proportional to cytotoxicity.
# The mixture of HepG2 cell suspension and reagents were dispensed at 600cells/6 ul/well in 1536-well tissue culture treated black solid bottom plates using a Multidrop dispenser. After the assay plates were incubated at a 37 C/5% CO2 incubator for 5 hours, 23 nL of compounds dissolved in DMSO, positive and negative controls was transferred to the assay plate by a pintool work station. The plates were incubated at 37 C for 40 hours. The fluorescence intensity were measured at 0h, 8h, 16h, 24h, 32h and 40h time points using ViewLux plate reader during compound treatment.
# % is set by controls: 0 for no effect and ±100 for the full control effect; potency is the fitted concentration of half-maximal effect.
SMILES,cytotoxicity increase,Potency
CCCCNc1ccc(C(=O)OCCN(CC)CC)cc1,-1.42% [at 35.3 µM] (inactive),–
CC(Oc1c(Cl)cccc1Cl)C1=NCCN1 (stereo not given),-3.94% [at 35.3 µM] (inactive),–
CS(=O)(=O)c1ccc([C@@H](O)[C@@H](CF)NC(=O)C(Cl)Cl)cc1,9.64% [at 35.3 µM] (inactive),–
OC[C@H]1O[C@@H](O[C@H]2[C@H](O)[C@@H](O)[C@H](O)O[C@@H]2CO)[C@H](O)[C@@H](O)[C@H]1O,-0.651% (inactive),–
CCCOc1ccc2c(c1)CC[C@@H]1[C@@H]2CC[C@]2(C)C(OC)CC[C@@H]12 (stereo not given in full),-8.87% [at 35.3 µM] (inactive),–
CCN(CC)CCNC(=O)COc1ccc(Cl)cc1,-1.68% [at 35.3 µM] (inactive),–
CC(C)(C)C1CCCCC1=O (stereo not given),-3.51% (inactive),–
CC/C=C\CCOC(=O)C(C)C,1.39% (inactive),–
CCCCNC(=S)NCCCC,-15.1% (inactive),–
CCCC(CCC)(C(=O)OCC)C(=O)OCC,-17.6% [at 35.3 µM] (inactive),–
NC(=O)NS(=O)(=O)c1ccc(Cl)cc1,-11.2% [at 35.3 µM] (inactive),–
CCCCNc1cc(C(=O)O)cc(S(N)(=O)=O)c1Oc1ccccc1,26.1% [at 35.3 µM] (inactive),–
CCCC1CCC(=O)O1 (stereo not given),-6.09% (inactive),–
CCOC(=O)CS,-18.6% (inactive),–
CCNCCO,2.79% (inactive),–
C[C@@H](N)C(=O)O,7.75% [at 35.3 µM] (inactive),–
COc1cc2c(cc1N)oc1ccccc12,-2.58% (inactive),–
CCCCOc1cc(C(=O)NCCN(CC)CC)c2ccccc2n1,–,23.9 µM (active)
CC1(C)C(=O)N(Cl)C(=O)N1Br,0.592% (inactive),–
Cc1ccc(C)c(N)c1,1.68% (inactive),–

SMILES,cytotoxicity increase,Potency
ClC(Cl)Cl,2.44% (inactive),–
CCCNC(C)C(=O)Nc1c(C)csc1C(=O)OC (stereo not given),-25.2% [at 35.3 µM] (inactive),–
CC(C)C1=CC2=CC[C@@H]3[C@](C)(CCC[C@@]3(C)C(=O)O)[C@H]2CC1,8.04% (inactive),–
CCOc1ccc(OCC)c(Cl)c1,19.6% (inactive),–
CCOc1ccc2nc(N)sc2c1,1.76% (inactive),–
O=C1CCCc2ccccc21,-3.25% (inactive),–
CC/C=C\CCOC(=O)CCCCC,18.6% (inactive),–
CCCOCCC,-0.488% (inactive),–
CCOc1ccc(NC(N)=O)cc1,-8.34% (inactive),–
CC(C)S,1.04% (inactive),–
OCc1ccccc1O,3.14% [at 35.3 µM] (inactive),–
CC1(C)S[C@@H]2[C@H](NC(=O)C(C(=O)O)c3ccccc3)C(=O)N2[C@H]1C(=O)O (stereo not given in full),0.0766% [at 35.3 µM] (inactive),–
Cc1cn([C@@H]2O[C@H](CO)[C@@H](O)[C@@H]2F)c(=O)[nH]c1=O,-1.35% [at 35.3 µM] (inactive),–
CC(CNC1CCCCC1)OC(=O)c1ccccc1 (stereo not given),-0.207% [at 35.3 µM] (inactive),–
O=C1CCN(c2ccccc2)N1,0.0261% (inactive),–
CCOc1ccc(NS(=O)(=O)c2ccc(N)cc2)nn1,-11.3% [at 35.3 µM] (inactive),–
CN1CCN(N)CC1,9.93% [at 35.3 µM] (inactive),–
CCc1cc(Cl)c(OC)c(C(=O)NC[C@@H]2CCCN2CC)c1O,16.7% [at 35.3 µM] (inactive),–
COc1ccccc1N1CCN(CCCNc2cc(=O)n(C)c(=O)n2C)CC1,-9.07% [at 35.3 µM] (inactive),–
Cc1c(N)cccc1N,1.87% (inactive),–
